Laboratory results as given in PubChem BioAssay.
Results filed as inconclusive are left out. Activity calls are given as the source filed them.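 How the source made its calls, unless noted: active means percent response above a set limit, the screen-wide mean plus 3 SD (cut at about 130% in these data); inactive means the rest.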

Legend:
[1] = rapamycin-like changes in RPL19A-GFP expression – cell-based, S. cerevisiae, multiplex flow cytometry, primary screen (AID 1862; in the data active means percent of DMSO control GFP below about 86%;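 further: lower values mimic rapamycin by blocking the RPL19A rise seen in DMSO cells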); settings: S. cerevisiae RPL19A-GFP strain, flow cytometry fluorescence, 3 h; at 10 µM; stronger effect = lower value
[2] = TOR pathway GLN3 branch reporter MEP2-GFP changes – S. cerevisiae, multiplex flow cytometry, primary screen (AID 1867;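 active means GFP response, as percent of the DMSO control, above the screen-wide mean plus 3 SD, about 139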;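 further: median GFP channel fluorescence of barcode-gated MEP2-GFP cells measured by flow cytometry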); settings: S. cerevisiae MEP2-GFP strain, 3 h, at 10 µM, stronger effect = higher value, 100% means same as DMSO wells
[3] = TOR pathway RTG branch CIT2 reporter changes – S. cerevisiae, GFP fusion, multiplex flow cytometry, primary screen (AID 1870);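 further: barcoded CIT2-GFP strain pooled with four other GFP strains with rapamycin as positive control; median GFP fluorescence per well over plate mean of DMSO wells so 100% = DMSO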; settings: S. cerevisiae CIT2-GFP expression, 3 h, at 10 µM, stronger effect = higher value
[4] = TOR pathway LAP4-GFP level changes – S. cerevisiae, multiplex flow cytometry, primary screen (AID 1873;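 active means GFP signal, as percent of the solvent control, above the screen mean plus 3 SD, about 149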); settings: S. cerevisiae LAP4-GFP expression, 3 h, at 10 µM, stronger effect = higher value
[5] = yeast AGP1-GFP level changes, GLN3 branch – cell-based, multiplex flow cytometry, S. cerevisiae, primary screen (AID 1887;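 active means GFP signal above the screen-wide mean plus 3 SD, that is over about 124.5% of the solvent control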;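 further: AGP1-GFP fusion strain of S. cerevisiae within a five-strain barcoded multiplex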); settings: 3 h, at 10 µM, stronger effect = higher value
[6] = reduced mouse 2C T cell binding to pMHC/ICAM-1 vesicles – MLPCN validation set, flow cytometry, LFA-1/ICAM-1 modulator project, pilot screen (AID 2523;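 active means response below a set limit, under 55% cells CD8-positive and vesicle-bound, and CD8 cells' 90th-percentile brightness under 279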;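 on vesicle binding response: mean PE anti-B7-1 fluorescence of CD8+ cells relative to row control; 100% = QL9-loaded vesicles with DMSO vehicle in the same plate row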); settings: 2C mouse CD8+ T cells, at 7 µM, stronger effect = lower value; double positive events: measured here: CD8+/vesicle+ event percentage
[7] = molecular target: Integrin beta-1 (Homo sapiens) + Integrin alpha-4 (Homo sapiens) (UniProt P13612+P05556); experiment: alpha4beta1 integrin LIBS antibody binding reduction – U937 cells, HUTS-21 mAb, flow cytometry, validation set, VLA-4 allosteric modulator project, pilot screen (AID 2674;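 active means inhibition above 50%, about 3 SD of the validation set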;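 further: antibody binding induced by the VLA-4 ligand LDV present at three times its Kd; 0% = LDV ligand with antibody and no compound and 100% = antibody without LDV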); settings: HUTS-21 LIBS mAb binding, at 6.7 µM, stronger effect = higher value, binding induced by LDV ligand
[8] = calorie-restriction mimetic ROS inhibitors, yeast – validation compound set, pilot screen (AID 2706;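 active means superoxide response below 65% of plate, a cut near 3 SD across the whole screen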;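 further: yeast exposed to compound for one week at 30 degrees C before staining; 100% = mean of all compound wells on the same plate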); settings: S. cerevisiae aging, superoxide DHE fluorescence; at 10 µM; stronger effect = lower value
[9] = molecular target: Beta-adrenergic receptor kinase 1 (Homo sapiens) (UniProt P25098); experiment: GRK2 binders displacing RNA aptamer, biochemical, validation, human GRK2, bead flow cytometry (AID 488806;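 active means aptamer binding inhibition above 30%, about 3 SD of noise from non-fluorescent compounds; inactive means inhibition at or below 30%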); settings: bead-bound GRK2, FAM-aptamer displacement, at 10 µM, stronger effect = higher value
[10] = molecular target: Beta-2 adrenergic receptor (Homo sapiens) (UniProt P07550); experiment: agonist-induced loss of surface beta2AR – cell-based, FAP fluorogen, flow cytometry, validation set, pilot screen (AID 504459;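 active means percent response above 42, roughly 3 SD of non-fluorescent test compounds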;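 further: agonist-driven loss of surface beta2AR via internalization measured by FAP dye flow cytometry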); settings: Am2.2-beta2AR cells, at 10 µM, stronger effect = higher value
[11] = molecular target: AP-2 complex subunit beta (Homo sapiens) (UniProt P63010); experiment: beta-arrestin/AP2 interaction blockers – biochemical, validation set, GST-AP2 beads, flow cytometry, pilot screen (AID 504541;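 active means inhibition above 54%, about 3 SD of non-fluorescent compounds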;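 further: AP2 carries R879A mutation and is captured from E. coli lysate; bead-bound FITC arrestin peptide fluorescence measuring arrestin peptide binding to AP2; 0% = DMSO wells and 100% = excess unlabeled arrestin peptide control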); settings: FITC arrestin peptide, at 10 µM, stronger effect = higher value, AP2 beta2 appendage fragment, R879A mutant
[12] = cytosolic pH regulators acting via V-ATPase – S. cerevisiae, pHLuorin, HTS validation (AID 504600; in the data active means response above about 15%;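 further: plate controls were DMSO for no effect and reference compound for full effect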); settings: V-ATPase proton transport, at 10 µM, stronger effect = higher value
[13] = system: anti-desmoglein-3 scFv antibody binding to human DSG3; experiment: blockers of pathogenic pemphigus antibody–desmoglein-3 binding – biochemical, validation compound set, bead-based, flow cytometry, pilot screen (AID 588368;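 active means binding below the plate cutoff, the plate median minus 3 SD, with a reading above zero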;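 further: signal is the median channel fluorescence of bead-bound GFP antibody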); settings: Protein G beads, DSG3-Fc, scFv-GFP binding, at 10 µM, stronger effect = lower value
[14] = Nile Red efflux blockade in pump-expressing yeast – validation compound set, multiplex, phenotypic, pilot screen (AID 588506;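 active means efflux inhibition above 0.42, the validation set average plus 4 SD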;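 further: Nile Red retained in cells so higher fluorescence means more efflux inhibition; 0 = negative control wells and 1 = enniatin B 25 µM full block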); settings: S. cerevisiae pump-expressing triplex, Nile Red efflux flow cytometry; at 10 µM; stronger effect = higher value; the pumps come from Candida albicans
[15] = molecular target: ATP-binding cassette sub-family B member 6 (Homo sapiens) (UniProt Q9NP58); experiment: blockers of ABCB6-driven porphyrin uptake – K562-ABCB6 cells, flow cytometry, validation set, pilot screen (AID 588550;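 active means inhibition above the screen-wide mean plus 3 SD, about 51%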;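 further: 0% = DMSO wells and 100% = benzethonium chloride 70 µM positive control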); settings: K562-ABCB6 porphyrin accumulation, 1 h, at 10 µM, stronger effect = higher value
[16] = AML differentiation inducers, ER-HoxA9 marrow cells – cell-based, GFP/MAC1 double positive, flow cytometry, validation set, primary screen (AID 588685;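 active means differentiation response of at least 50%, scaled between solvent and reference control, from cells with both markers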;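 further: compound exposure lasts four days before antibody staining and flow analysis; 0% = DMSO wells and 100% = 5 µM fulvestrant positive control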); settings: stronger effect = higher value, normalized: vehicle 0, fulvestrant 100

Sequence of AP-2 complex subunit beta (Homo sapiens) (P63010 whole entry, looked up, the tested form may be a part, one chain of several): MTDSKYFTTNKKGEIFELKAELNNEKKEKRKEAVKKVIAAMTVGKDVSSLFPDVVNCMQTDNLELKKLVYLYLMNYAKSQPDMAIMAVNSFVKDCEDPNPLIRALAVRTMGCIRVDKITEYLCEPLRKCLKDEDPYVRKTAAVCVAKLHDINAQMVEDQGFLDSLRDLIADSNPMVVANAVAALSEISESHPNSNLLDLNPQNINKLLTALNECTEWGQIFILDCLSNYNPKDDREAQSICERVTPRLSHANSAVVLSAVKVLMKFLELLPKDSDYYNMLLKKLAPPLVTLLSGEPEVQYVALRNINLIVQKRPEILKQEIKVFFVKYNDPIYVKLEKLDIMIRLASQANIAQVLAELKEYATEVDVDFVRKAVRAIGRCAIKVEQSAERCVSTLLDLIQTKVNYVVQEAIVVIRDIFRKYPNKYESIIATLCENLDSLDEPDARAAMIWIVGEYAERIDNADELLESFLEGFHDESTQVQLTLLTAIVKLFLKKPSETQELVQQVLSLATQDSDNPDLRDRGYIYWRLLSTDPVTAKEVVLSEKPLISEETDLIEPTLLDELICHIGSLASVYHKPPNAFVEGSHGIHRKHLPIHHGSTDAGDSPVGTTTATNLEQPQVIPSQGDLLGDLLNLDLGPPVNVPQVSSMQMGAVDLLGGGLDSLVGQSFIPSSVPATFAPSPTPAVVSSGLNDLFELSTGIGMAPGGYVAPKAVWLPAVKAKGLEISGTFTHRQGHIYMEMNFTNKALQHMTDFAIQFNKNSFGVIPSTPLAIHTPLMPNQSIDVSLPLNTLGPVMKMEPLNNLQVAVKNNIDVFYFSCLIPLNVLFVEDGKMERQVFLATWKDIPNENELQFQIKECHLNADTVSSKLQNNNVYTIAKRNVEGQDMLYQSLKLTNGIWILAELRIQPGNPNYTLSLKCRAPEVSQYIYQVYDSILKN
Sequence of ATP-binding cassette sub-family B member 6 (Homo sapiens) (Q9NP58 whole entry, looked up): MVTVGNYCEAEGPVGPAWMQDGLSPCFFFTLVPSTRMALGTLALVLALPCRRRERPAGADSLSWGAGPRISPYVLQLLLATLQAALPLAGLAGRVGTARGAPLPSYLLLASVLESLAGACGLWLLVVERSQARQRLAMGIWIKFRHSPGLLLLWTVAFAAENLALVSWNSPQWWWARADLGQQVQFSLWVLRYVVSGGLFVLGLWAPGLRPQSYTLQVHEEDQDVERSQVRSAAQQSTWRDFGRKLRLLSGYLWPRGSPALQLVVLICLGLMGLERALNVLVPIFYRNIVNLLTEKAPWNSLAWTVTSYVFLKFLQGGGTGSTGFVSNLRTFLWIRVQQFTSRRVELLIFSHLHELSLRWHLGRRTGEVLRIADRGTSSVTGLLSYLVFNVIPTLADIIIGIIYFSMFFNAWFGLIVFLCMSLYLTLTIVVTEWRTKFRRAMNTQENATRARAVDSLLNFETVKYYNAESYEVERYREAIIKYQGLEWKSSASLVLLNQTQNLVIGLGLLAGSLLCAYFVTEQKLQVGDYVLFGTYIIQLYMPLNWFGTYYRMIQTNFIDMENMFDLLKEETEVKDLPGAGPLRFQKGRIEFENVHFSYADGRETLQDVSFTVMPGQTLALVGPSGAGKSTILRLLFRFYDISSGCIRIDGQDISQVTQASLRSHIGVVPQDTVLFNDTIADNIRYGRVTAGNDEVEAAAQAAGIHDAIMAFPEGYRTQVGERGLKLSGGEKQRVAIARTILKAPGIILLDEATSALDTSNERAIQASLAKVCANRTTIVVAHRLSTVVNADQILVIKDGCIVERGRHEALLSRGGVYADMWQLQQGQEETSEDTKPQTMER
Sequence of Beta-2 adrenergic receptor (Homo sapiens) (P07550 whole entry, looked up): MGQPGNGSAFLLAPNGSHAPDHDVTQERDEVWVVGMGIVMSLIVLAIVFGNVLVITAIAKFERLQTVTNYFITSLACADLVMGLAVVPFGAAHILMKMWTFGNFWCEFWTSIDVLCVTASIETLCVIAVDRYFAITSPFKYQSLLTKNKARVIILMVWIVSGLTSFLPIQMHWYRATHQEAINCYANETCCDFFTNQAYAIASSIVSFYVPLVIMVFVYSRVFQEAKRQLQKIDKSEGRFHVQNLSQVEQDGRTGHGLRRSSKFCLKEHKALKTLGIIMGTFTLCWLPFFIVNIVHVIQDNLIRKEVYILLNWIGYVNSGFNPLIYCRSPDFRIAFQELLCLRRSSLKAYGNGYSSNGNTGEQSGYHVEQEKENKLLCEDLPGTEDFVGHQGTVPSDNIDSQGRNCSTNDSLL
Sequence of Beta-adrenergic receptor kinase 1 (Homo sapiens) (P25098 whole entry, looked up): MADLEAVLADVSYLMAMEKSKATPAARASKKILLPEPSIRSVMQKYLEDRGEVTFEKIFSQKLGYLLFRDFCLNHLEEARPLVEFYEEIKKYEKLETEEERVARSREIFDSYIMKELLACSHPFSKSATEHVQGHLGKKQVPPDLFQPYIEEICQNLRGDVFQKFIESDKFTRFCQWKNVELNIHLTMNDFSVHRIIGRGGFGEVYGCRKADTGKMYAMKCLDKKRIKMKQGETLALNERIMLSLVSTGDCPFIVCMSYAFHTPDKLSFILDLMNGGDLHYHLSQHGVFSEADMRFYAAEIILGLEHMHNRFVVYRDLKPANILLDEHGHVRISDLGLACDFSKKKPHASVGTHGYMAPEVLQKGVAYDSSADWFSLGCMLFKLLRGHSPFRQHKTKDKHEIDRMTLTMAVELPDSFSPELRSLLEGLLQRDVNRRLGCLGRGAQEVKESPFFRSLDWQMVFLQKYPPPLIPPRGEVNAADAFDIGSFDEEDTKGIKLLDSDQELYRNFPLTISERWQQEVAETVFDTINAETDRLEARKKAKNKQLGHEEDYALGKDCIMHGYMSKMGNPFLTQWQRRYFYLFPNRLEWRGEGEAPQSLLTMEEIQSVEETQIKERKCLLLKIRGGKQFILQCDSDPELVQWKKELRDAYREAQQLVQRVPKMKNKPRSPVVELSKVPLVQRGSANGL
Sequence of Integrin beta-1 (Homo sapiens) + Integrin alpha-4 (Homo sapiens) (P05556 whole entry, looked up): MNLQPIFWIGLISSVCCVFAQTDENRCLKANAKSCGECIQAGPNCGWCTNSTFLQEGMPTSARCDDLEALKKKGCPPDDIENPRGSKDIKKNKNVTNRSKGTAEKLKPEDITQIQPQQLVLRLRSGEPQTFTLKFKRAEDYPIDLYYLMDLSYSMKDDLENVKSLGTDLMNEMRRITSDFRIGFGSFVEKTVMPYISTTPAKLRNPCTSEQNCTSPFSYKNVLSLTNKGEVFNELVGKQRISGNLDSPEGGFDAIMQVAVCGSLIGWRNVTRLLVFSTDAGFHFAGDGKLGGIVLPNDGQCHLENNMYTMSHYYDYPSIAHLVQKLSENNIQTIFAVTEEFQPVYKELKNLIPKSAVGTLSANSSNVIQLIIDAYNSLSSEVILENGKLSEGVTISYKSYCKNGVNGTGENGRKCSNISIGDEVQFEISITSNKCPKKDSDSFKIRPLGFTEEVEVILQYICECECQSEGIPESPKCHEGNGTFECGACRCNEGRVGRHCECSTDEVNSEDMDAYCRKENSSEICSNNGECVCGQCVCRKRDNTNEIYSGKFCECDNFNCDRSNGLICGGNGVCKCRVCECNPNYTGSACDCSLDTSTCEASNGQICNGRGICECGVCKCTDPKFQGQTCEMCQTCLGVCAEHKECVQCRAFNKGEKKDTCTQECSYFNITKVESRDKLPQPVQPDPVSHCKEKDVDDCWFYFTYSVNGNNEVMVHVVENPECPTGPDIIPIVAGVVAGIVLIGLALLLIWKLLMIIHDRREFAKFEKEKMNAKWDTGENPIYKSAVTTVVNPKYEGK
Sequence of Integrin beta-1 (Homo sapiens) + Integrin alpha-4 (Homo sapiens) (P13612 whole entry, looked up): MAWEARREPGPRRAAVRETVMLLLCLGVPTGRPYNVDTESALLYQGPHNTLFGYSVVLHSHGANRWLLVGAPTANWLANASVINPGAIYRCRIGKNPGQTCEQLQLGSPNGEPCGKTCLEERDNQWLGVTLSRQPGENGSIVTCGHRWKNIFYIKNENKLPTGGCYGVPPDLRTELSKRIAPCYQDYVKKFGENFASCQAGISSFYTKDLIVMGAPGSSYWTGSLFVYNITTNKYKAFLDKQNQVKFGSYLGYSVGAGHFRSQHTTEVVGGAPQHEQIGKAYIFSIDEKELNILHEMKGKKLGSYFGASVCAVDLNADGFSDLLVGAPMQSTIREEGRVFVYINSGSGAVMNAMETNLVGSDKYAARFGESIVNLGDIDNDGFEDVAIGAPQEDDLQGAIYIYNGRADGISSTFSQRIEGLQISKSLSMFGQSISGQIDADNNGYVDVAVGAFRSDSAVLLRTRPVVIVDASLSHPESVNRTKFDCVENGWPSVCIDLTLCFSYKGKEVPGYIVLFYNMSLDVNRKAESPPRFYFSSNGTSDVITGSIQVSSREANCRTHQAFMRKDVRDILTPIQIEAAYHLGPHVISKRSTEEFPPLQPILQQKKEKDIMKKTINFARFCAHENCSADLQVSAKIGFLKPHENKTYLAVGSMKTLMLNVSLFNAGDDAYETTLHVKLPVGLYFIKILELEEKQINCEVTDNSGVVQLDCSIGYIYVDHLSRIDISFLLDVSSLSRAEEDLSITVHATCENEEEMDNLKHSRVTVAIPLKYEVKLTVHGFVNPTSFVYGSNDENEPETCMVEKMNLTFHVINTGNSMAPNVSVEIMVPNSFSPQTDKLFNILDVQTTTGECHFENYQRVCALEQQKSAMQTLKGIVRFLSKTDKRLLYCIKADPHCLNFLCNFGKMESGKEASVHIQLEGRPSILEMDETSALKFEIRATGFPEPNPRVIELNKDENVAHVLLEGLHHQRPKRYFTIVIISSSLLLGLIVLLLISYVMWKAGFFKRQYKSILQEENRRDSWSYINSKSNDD

SMILES	percent of DMSO control GFP [1]	GFP response vs DMSO [2]	percent response of DMSO control [3]	GFP response vs DMSO [4]	GFP response, % of DMSO [5]	double positive events [6] [%]	vesicle binding response [6]	inhibition [7]	superoxide response (% of plate) [8]	aptamer binding inhibition [9]	response [10]	inhibition [11]	response [12]	binding (% of control) [13]	efflux inhibition (fraction of control) [14]	inhibition [15]	differentiation response [16]
O=C1C(=O)c2ccccc2C(O)=C1c1ccccc1F	111% (inactive)	99.9% (inactive)	71.2% (inactive)	109% (inactive)	85% (inactive)	54.9	15.9% (active)	-11.8% (inactive)	175% (inactive)	6% (inactive)	4.63% (inactive)	5.16% (inactive)	0.28% (inactive)	99% (inactive)	0.46 (active)	5% (inactive)	14.1% (inactive)
CN=C(NC#N)NCCSCc1nc[nH]c1C	102% (inactive)	101% (inactive)	109% (inactive)	94.8% (inactive)	102% (inactive)	62.1	195% (inactive)	-14.5% (inactive)	104% (inactive)	-1% (inactive)	3.13% (inactive)	5.55% (inactive)	0.96% (inactive)	103% (inactive)	-0.44 (inactive)	9% (inactive)	-10.4% (inactive)
Cc1cc(C)c(NC(=O)NC(=O)C(Cl)(Cl)Cl)c(C)c1	103% (inactive)	97.2% (inactive)	101% (inactive)	90.7% (inactive)	94.2% (inactive)	62.2	464% (inactive)	13% (inactive)	97.8% (inactive)	4% (inactive)	-6.36% (inactive)	-8.2% (inactive)	13.6% (inactive)	96.9% (inactive)	-0.04 (inactive)	-19% (inactive)	0.24% (inactive)
Cn1nc(-c2ccc(Cl)cc2)nc2c(=O)n(C)c(=O)nc1-2	74.2% (active)	138% (inactive)	74.4% (inactive)	137% (inactive)	76.7% (inactive)	62.1	215% (inactive)	-12.2% (inactive)	79.2% (inactive)	45% (active)	17.6% (inactive)	-4.09% (inactive)	59.4% (active)	108% (inactive)	0.12 (inactive)	-16% (inactive)	-4.99% (inactive)
CN1C2CCC1CC(OC(c1ccccc1)c1ccccc1)C2 (stereo not drawn)	101% (inactive)	96.2% (inactive)	108% (inactive)	99.9% (inactive)	98% (inactive)	64.3	247% (inactive)	19.3% (inactive)	93% (inactive)	-8% (inactive)	8.88% (inactive)	-19% (inactive)	1.18% (inactive)	98.4% (inactive)	-0.1 (inactive)	-11% (inactive)	26.6% (inactive)
CC1=C/C(=N\N=C2\NC(=O)C(CC(=O)Nc3ccccc3F)S2)CC(C)(C)C1 (stereo not drawn)	94.2% (inactive)	125% (inactive)	86% (inactive)	83.1% (inactive)	95.2% (inactive)	58	104% (inactive)	12.3% (inactive)	96.1% (inactive)	8% (inactive)	-1.66% (inactive)	-7.65% (inactive)	1.96% (inactive)	102% (inactive)	-0.2 (inactive)	11% (inactive)	4.09% (inactive)
CCOc1cc2c3c(c1)C(C)=CC(C)(C)N3C(=O)C2=O	95% (inactive)	111% (inactive)	103% (inactive)	108% (inactive)	102% (inactive)	43.2	11.7% (active)	35.1% (inactive)	108% (inactive)	0% (inactive)	23% (inactive)	51.5% (inactive)	-5.76% (inactive)	101% (inactive)	-0.13 (inactive)	4% (inactive)	-0.8% (inactive)
O=C(CN1C(=O)c2ccccc2C1=O)Nc1cccc([N+](=O)[O-])c1	103% (inactive)	98.7% (inactive)	109% (inactive)	100% (inactive)	106% (inactive)	61.2	130% (inactive)	-18.5% (inactive)	94.2% (inactive)	-3% (inactive)	-3.16% (inactive)	35% (inactive)	-0.16% (inactive)	101% (inactive)	0.005 (inactive)	7% (inactive)	-10.4% (inactive)
COc1cc2nc(-c3ccccc3)nc(N3CCCC3)c2cc1OC	104% (inactive)	98.3% (inactive)	107% (inactive)	82.2% (inactive)	104% (inactive)	68.2	459% (inactive)	-36.8% (inactive)	85.3% (inactive)	6% (inactive)	-10% (inactive)	-3.58% (inactive)	2.32% (inactive)	98.2% (inactive)	-0.07 (inactive)	11% (inactive)	-1.71% (inactive)
